Records with an inconclusive call do not appear. Activity calls are given as the source filed them. Unless noted, calls come from the whole dose curve; as a rule, active = well fitted curve in the direction sought with a large enough effect in the repeat runs; inconclusive = weak or mixed curves; inactive = no such curve, though single readings can be large; an effect the other way counts as inactive or inconclusive.
Experiments:
[1] = A CellTox Green Cytotoxicity Assay to monitor cytotoxicity in HepG2 cells - 8 hour (AID 1224890); note: nearly all actives have a fitted effect of over 45% in size
Outline: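 Measurements at 0, 8, 16, 24, 32 and 40 h of treatment captured CellTox Green fluorescence in HepG2 cells that had been co-plated with reagent and preincubated 5 h at 37 C/5% CO2.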

[2] = qHTS assay to identify small molecule antagonists of the estrogen receptor alpha (ER-alpha) signaling pathway using the BG1 cell line in the presence of 0.1 nM 17-beta-estradiol - cell viability counter screen (AID 1259241); note: nearly all actives have a fitted effect of over 40% in size
Outline: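 VM7Luc4E2, 4,000 cells/well, phenol red-free medium + 10% charcoal-stripped FBS; 24 hr plating; cpd + 0.1 nM E2 final, 22 hr 37C/5% CO2; CellTiter-Fluor 30 min, fluorescence.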

[3] = qHTS assay to identify small molecule antagonists of the androgen receptor (AR) signaling pathway using the MDA cell line in the presence of 0.5 nM R1881 - cell viability counter screen (AID 1259242); note: nearly all actives have a fitted effect of over 45% in size
Outline: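 Concentration-response screen of compounds for toxicity in MDA-kb2 reporter cells: 16 hr at 37C with 0.5 nM R1881, endpoint live-cell protease fluorescence measured in the reporter wells.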

[4] = target: Androgen receptor (Homo sapiens) (UniProt P10275); assay: qHTS assay to identify small molecule antagonists of the androgen receptor (AR) signaling pathway using the MDA cell line in the presence of 0.5 nM R1881 (AID 1259243); note: nearly all actives have a fitted effect of over 50% in size; note: potency is the fitted concentration of half-maximal effect
Chain of Androgen receptor (Homo sapiens) (P10275 whole entry, looked up): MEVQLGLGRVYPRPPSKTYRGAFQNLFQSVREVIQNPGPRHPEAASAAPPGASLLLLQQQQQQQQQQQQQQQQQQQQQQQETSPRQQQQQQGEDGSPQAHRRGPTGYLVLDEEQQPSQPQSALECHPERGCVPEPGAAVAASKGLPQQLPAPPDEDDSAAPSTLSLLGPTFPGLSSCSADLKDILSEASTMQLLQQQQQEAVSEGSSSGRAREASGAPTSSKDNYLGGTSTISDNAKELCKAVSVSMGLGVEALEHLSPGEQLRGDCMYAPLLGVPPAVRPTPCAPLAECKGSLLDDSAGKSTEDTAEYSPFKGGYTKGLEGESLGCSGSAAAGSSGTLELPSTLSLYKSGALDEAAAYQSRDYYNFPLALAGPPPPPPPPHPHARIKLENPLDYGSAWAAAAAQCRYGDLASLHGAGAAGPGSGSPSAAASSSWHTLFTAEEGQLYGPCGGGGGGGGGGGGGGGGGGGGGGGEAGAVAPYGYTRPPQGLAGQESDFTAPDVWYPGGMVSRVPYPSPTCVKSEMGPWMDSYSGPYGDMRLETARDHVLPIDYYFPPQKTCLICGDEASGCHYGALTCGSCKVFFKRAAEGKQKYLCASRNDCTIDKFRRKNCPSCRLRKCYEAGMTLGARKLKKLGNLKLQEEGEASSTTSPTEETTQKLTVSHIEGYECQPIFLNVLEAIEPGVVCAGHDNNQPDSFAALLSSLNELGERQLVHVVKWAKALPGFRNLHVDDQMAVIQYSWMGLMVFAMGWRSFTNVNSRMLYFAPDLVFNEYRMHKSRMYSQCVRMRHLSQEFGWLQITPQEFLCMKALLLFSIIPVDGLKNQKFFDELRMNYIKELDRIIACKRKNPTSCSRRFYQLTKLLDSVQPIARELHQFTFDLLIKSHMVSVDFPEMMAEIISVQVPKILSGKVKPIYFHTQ
Outline: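 With R1881 held at 0.5 nM (final), compound effects on MMTV-luciferase expression in MDA-kb2 cells were scored by luminescence after a 16 hr, 37C incubation.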

[5] = qHTS assay to identify small molecule phospholipidosis (PLD) inducers (AID 1259344; active = well fitted curve in the direction sought with a large enough effect; an effect the other way counts as inactive or inconclusive)
Outline: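 Image-based: LipidTOX Red pit count/intensity per well and per cell; HepG2, 24 h compound at 37 C, PFA fixation, Hoechst counterstain.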

[6] = qHTS assay to identify small molecule HDAC inhibitors (AID 1259364);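 note: wild-type HCT-116 cells with endogenous class I/II HDAC activity; top concentration of the series differs between compounds; nearly all actives have a fitted effect of over 45% in size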
Outline: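 Screening used wild-type human colon HCT-116 cells incubated overnight, dosed with compounds for 2 hours, and assayed with a homogeneous luminogenic HDAC I/II reagent for 30 minutes at room temperature.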

[7] = qHTS assay to identify small molecule HDAC inhibitors - cell viability counter screen (AID 1259365); note: series mostly up to about 92 µM; nearly all actives have a fitted effect of over 50% in size
Outline: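 Luminescence from CellTiter-Glo, developed 30min at room temperature, reports viability of wild-type HCT-116 cells treated 2hr with compounds at 37 C and 5% CO2 after overnight plating.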

[8] = qHTS assay to identify small molecule agonists of the sonic hedgehog signaling (Shh) pathway - cell viability counter screen (AID 1259366); note: nearly all actives have a fitted effect of over 50% in size
Outline: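 Cytotoxicity counter screen run in the same wells as the Shh reporter assay. NIH/3T3 cells carrying a Gli1 response element–driven luciferase were treated with DMSO-dissolved compounds for 24hr, and live-cell protease activity was measured with CellTiter-Fluor.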

[9] = qHTS assay to identify small molecule antagonists of the sonic hedgehog signaling (Shh) pathway - cell viability counter screen (AID 1259367); note: nearly all actives have a fitted effect of over 55% in size
Outline: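 Tox21 library chemicals were tested on a Gli1-Luc NIH/3T3 clone (2,000 cells/well) stimulated by conditioned medium; viability was quantified as fluorescence from CellTiter-Fluor reagent added at 23 hr.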

[10] = qHTS assay to identify small molecule agonists of the sonic hedgehog signaling (Shh) pathway (AID 1259368; calls by dose curve;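 note: NIH/3T3-derived 3T3Gli1-Luc cells carrying a stable Gli1-driven firefly luciferase reporter; series mostly up to about 92 µM; nearly all actives have a fitted effect of over 15% in size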)
Outline: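 Hedgehog pathway agonism scored by increased firefly luciferase luminescence in 3T3Gli1-Luc cells treated 24 hr at 37 C; detection used a 30 min room-temperature reagent incubation.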

[11] = qHTS assay to identify small molecule antagonists of the sonic hedgehog signaling (Shh) pathway (AID 1259369; calls by dose curve; note: nearly all actives have a fitted effect of over 45% in size)
Outline: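 NIH/3T3 stable Gli1-Luc clone, 2,000 cells/well, 4hr settle; cpd + conditioned medium 24hr; Luc reagent 30min RT; luminescence.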

[12] = target: Estrogen receptor beta (Homo sapiens) (UniProt Q92731); assay: qHTS assay to identify small molecule agonists of the estrogen receptor beta (ER-beta) signaling pathway (AID 1259377; active = well fitted activation curve with a large enough effect in the signal ratio in the repeat runs, not every such curve was filed as active; the % refers to the signal ratio)
Chain of Estrogen receptor beta (Homo sapiens) (Q92731 whole entry, looked up): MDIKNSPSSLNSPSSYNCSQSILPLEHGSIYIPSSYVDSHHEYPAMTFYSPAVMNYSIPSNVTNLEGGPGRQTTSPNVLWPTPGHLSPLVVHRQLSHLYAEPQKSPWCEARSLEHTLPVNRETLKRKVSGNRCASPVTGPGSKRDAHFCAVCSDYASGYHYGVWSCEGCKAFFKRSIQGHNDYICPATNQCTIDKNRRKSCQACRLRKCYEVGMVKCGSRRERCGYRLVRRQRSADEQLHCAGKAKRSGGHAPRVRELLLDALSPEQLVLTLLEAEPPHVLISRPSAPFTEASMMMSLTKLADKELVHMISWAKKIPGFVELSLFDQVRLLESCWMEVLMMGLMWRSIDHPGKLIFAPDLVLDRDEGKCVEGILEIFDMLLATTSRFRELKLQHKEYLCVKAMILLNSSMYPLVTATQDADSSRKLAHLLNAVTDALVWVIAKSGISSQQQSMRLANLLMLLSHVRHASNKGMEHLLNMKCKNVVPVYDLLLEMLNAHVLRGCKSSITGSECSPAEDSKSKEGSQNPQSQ
Outline: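 HEK293T ER-beta-UAS-bla; 2% charcoal-stripped FBS; cells pre-incubated 6 hr, compound 16 hr, 37C/5% CO2; LiveBLAzer B/G FRET substrate 2 h RT; fluorescence intensity read.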

[13] = target: Estrogen receptor beta (Homo sapiens) (UniProt Q92731); assay: qHTS assay to identify small molecule antagonists of the estrogen receptor beta (ER-beta) signaling pathway (AID 1259378; active = well fitted inhibition curve with a large enough effect in the signal ratio in the repeat runs, not every such curve was filed as active; the % refers to the signal ratio)
Outline: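 ER-beta-UAS-bla HEK293T cells in 2% charcoal-stripped FBS medium treated with compound plus 1nM final 17-beta-estradiol for 16 hr at 37C. Beta-lactamase reporter read by FRET substrate fluorescence after 2 hours at room temperature.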

[14] = qHTS assay to identify small molecule agonists of the androgen receptor (AR) signaling pathway in the presence of an antagonist - cell viability counter screen (AID 1259379);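 note: MDA-kb2 human breast cancer cells carrying an MMTV luciferase reporter; series mostly up to about 92 µM; nearly all actives have a fitted effect of over 25% in size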
Outline: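 MDA-kb2 viability measured by CellTiter-Fluor fluorescence in the same wells as the luciferase signal; nilutamide 3.0uM final; 15-point compound titration; 16 hr at 37C.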

[15] = qHTS assay to identify small molecule agonists of the estrogen receptor beta (ER-beta) signaling pathway - cell viability counter screen (AID 1259380); note: nearly all actives have a fitted effect of over 30% in size
Outline: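 Measured: luminescence from CellTiter-Glo after 30 min at room temperature, added to wells already read for the LiveBLAzer FRET reporter (2 hr substrate); ER-beta-UAS-bla HEK293T cells had 16 hr compound treatment at 37C, 5% CO2.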

[16] = target: Androgen receptor (Homo sapiens) (UniProt P10275); assay: qHTS assay to identify small molecule agonists of the androgen receptor (AR) signaling pathway in the presence of an antagonist (AID 1259381; calls by dose curve; note: nearly all actives have a fitted effect of over 15% in size)
Outline: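 Luminescent ONE-Glo read, 30min at room temperature, follows 16hr compound exposure (15 concentrations) of MDA-kb2 cells at 37C, 0% CO2, with nilutamide added at 3.0uM final.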

[17] = qHTS assay to identify small molecule antagonists of the estrogen receptor beta (ER-beta) signaling pathway - cell viability counter screen (AID 1259382); note: series mostly up to about 92 µM; nearly all actives have a fitted effect of over 55% in size
Outline: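 Readout: luminescence, CellTiter-Glo, same wells as bla assay. System: ER-beta-UAS-bla GripTite HEK293T, 2% charcoal-stripped FBS. Exposure: compounds plus 1nM 17-beta-estradiol, 16 hr, 37C.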

[18] = qHTS assay to identify small molecule agonists or antagonists of the thyroid stimulating hormone receptor (TSHR) signaling pathway - wild type cell line counter screen (AID 1259384; calls by dose curve)
Outline: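 Wild-type Hek293 cells, 800/well, 18 h at 37C, then compound with Ro20-1724 for 30 min RT. cAMP by HTRF (cAMP-d2/anti-cAMP cryptate), 1 h RT, fluorescence read. 15 concentrations, triplicates.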

[19] = target: Estrogen receptor (Homo sapiens) (UniProt P03372); assay: qHTS assay to identify small molecule antagonists of the estrogen receptor alpha (ER-alpha) signaling pathway using the BG1 cell line in the presence of 0.1 nM 17-beta-estradiol (AID 1259244); note: nearly all actives have a fitted effect of over 50% in size
Chain of Estrogen receptor (Homo sapiens) (P03372 whole entry, looked up): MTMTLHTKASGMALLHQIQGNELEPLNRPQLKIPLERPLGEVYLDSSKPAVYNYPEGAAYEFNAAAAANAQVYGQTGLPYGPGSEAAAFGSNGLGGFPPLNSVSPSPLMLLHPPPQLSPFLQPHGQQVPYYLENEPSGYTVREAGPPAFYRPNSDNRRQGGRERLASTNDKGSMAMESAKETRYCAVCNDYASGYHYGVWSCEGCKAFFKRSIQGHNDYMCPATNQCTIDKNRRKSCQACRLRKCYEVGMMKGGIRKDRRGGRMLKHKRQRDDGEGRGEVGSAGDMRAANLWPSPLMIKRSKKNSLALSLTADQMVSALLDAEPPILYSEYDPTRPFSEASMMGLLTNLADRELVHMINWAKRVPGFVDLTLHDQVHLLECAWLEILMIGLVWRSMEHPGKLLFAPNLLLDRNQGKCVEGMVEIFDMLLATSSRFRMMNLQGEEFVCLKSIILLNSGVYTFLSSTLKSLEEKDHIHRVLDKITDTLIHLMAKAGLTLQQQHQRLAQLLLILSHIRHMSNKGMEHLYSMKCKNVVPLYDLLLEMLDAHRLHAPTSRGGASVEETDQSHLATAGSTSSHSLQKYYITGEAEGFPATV
Outline: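 Compounds were tested against 0.1 nM (final) 17beta-estradiol in VM7Luc4E2 cells, which express full-length ER-alpha and an ERE-luciferase reporter; luminescence was recorded following 22 h exposure.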

[20] = target: Estrogen receptor (Homo sapiens) (UniProt P03372); assay: qHTS assay to identify small molecule agonists of the estrogen receptor alpha (ER-alpha) signaling pathway in the presence of an antagonist (AID 1259383; calls by dose curve; note: top concentration of the series differs between compounds; nearly all actives have a fitted effect of over 15% in size)
Outline: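 Quantitative HTS confirmation: compounds titrated at 15 concentrations onto estrogen-deprived VM7Luc4E2 cells carrying a four-ERE luciferase construct, with ICI-182,780 present at 10.0nM final. Signal is luminescence after 22hr exposure.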

Measured: Potency

C[C@H](CS)C(=O)N1CCC[C@H]1C(=O)O
not listed: [19] | [20]
inactive: all other assays above

O=C1CC[C@@H](C(=O)O)N1
not listed: [19] | [20]
inactive: all other assays above

CC(=O)OCC(C)C
not listed: [5] | [6] | [15] | [18]
inactive: all other assays above

CC(C)(C)C(O)/C=C/c1ccc2c(c1)OCO2 (centres undefined)
not listed: [4] | [6] | [16]
inactive: all other assays above

CCCCCCCCCCCCCC(=O)OCC(O)CO (centres undefined)
not listed: [5] | [19] | [20]
inactive: all other assays above

C=CC(=O)O
not listed: [4] | [6] | [16]
inactive: all other assays above

COC(=O)C1=C(C)NC(C)=C(C(=O)OC(C)(C)CN(C)CCC(c2ccccc2)c2ccccc2)C1c1cccc([N+](=O)[O-])c1 (centres undefined)
active: [4] 26.6 µM
not listed: [11] | [13] | [14] | [19]
inactive: all other assays above

Source: PubChem BioAssay (Tox21)
